# Screens (PubChem BioAssay)
# Shn3 inh set2 = reduction of Shn3 3'UTR firefly luciferase signal, primary screen, Schnurri-3 inhibitor project, cell-based, Clone20 osteoblasts, set 2. Clone20 osteoblast Shn3 3'UTR firefly luciferase, 24 h. inhibition, % at 12.5 µM. actives 0.52% (n = 360,000). AID 588674, 2011;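 active = mean inhibition of at least 75% with every replicate also reaching 75%; inconclusive = mean inhibition at least 75% but some replicate below; inactive = mean inhibition below 75%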;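 note: 0% = median of neutral control wells and 100% = pilot-screen positive control compound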
# 697 NFkB inh = inhibitors of PMA/ionomycin-induced NF-kB reporter, 697 cells, primary screen, B-cell NF-kB inhibitor project, cell-based, luminescence, uHTS. 697 B-cell NF-kB luciferase reporter, 16 h. inhibition, % at 4 µM. actives 0.33% (n = 330,000). AID 435022, 2010; in the data active = inhibition above about 35%
# LMP1 NFkB inh = EBV LMP1-driven NF-kappaB luciferase reporter inhibitors, primary screen, cell-based, luminescence, single point; inhibition, % at 12.5 µM; AID 504558, 2011; actives 0.69% (n = 350,000); LMP1-induced NF-kappaB luciferase reporter cells; in the data active = inhibition above about 41%; inconclusive = no clear call, values can overlap the other calls;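 note: 0% = neutral control wells and 100% = reference inhibitor control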
# Gli-Sufu antag = Gli-Sufu pathway antagonists, primary screen, luciferase luminescence, Sufu-KO-LIGHT cells, uHTS; Sufu-KO-LIGHT fibroblasts, Gli luciferase reporter luminescence; AID 588413, 2011; inhibition, % at 5 µM; actives 0.74% (n = 340,000);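 active = inhibition above about 55%, limit read from the data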;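 note: 0% = DMSO-treated cells and 100% = wells with medium but no cells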
# Jurkat NFkB inh = inhibitors of induced NF-kB luciferase reporter, primary screen, TCR NF-kB activation inhibitor project, cell-based, luminescence, uHTS. inhibition, % at 4 µM. Jurkat, PMA/ionomycin-induced NF-kB luciferase reporter. actives 0.53% (n = 330,000). AID 435003, 2010; in the data active = inhibition above about 50%
# MITF TRPM1 inh = inhibitors of MITF-dependent TRPM1 promoter reporter, primary screen, cell-based, SK-MEL-5, single point, luciferase. SK-MEL-5 TRPM1 promoter luciferase, 24 h. inhibition, % at 12.5 µM. actives 0.83% (n = 330,000). AID 488899, 2010;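 active = mean inhibition across replicates of 60% or more, whatever share of single replicates reaches that level; inconclusive = some that reach 60%, reason not given; inactive = mean inhibition across replicates below 60%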
# Gli-Sufu confirm = Gli-SUFU pathway antagonists, confirmation, single concentration, luciferase luminescence, Sufu-KO-LIGHT cells. shares compounds with Gli-Sufu antag. Gli luciferase reporter. inhibition, % at 5 µM. actives 40% (n = 2,500);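 active = mean inhibition at 5 µM reaching about 45%, limit read from the data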;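 note: plate controls were DMSO-treated cells for no effect and wells lacking cells for full effect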
# SufuKO cytotox = cytotoxicity in Sufu-KO-LIGHT cells, confirmation, cytotoxicity control for Gli-SUFU antagonist project, cell-based, ATP luminescence, single concentration; shares compounds with Gli-Sufu antag; cytotoxicity, % at 5 µM; actives 32% (n = 2,500); AID 651994, 2013;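 active = mean cytotoxicity at 5 µM above about 25%, limit read from the data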;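 note: cells exposed to compound overnight for roughly 16 to 18 hours; plate controls were DMSO wells with cells for no effect and medium without cells for full effect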
# Wnt3a counter = Wnt3a reporter signal inhibition, confirmation, counter-screen for Gli-SUFU antagonist project, Wnt-LIGHT cells, luminescence, single concentration. shares compounds with Gli-Sufu antag. Wnt3a-driven luciferase reporter. inhibition, % at 6.25 µM. actives 20% (n = 2,500). AID 651995, 2013;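 active = mean inhibition above about 25%, limit read from the data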
# Active calls of the source: *; u = inconclusive; x = not tested or not shown. Compounds with a hit are over-represented: about 2.3% of the library has one in this group of screens.
SMILES,Shn3 inh set2,697 NFkB inh,LMP1 NFkB inh,Gli-Sufu antag,Jurkat NFkB inh,MITF TRPM1 inh,Gli-Sufu confirm,SufuKO cytotox,Wnt3a counter
Cc1ccc2nc3c(cc(S(=O)(=O)c4ccccc4)c(=N)n3Cc3ccco3)c(=O)n2c1,-14,-109,-6,51,-86,-29,-1,15,-39
Cc1csc(NC(=O)CCc2nc3ccccc3s2)n1,-14,3,-5,99*,-6,-21,10,6,-39
O=C(Cc1ccc(F)cc1)NCCS(=O)(=O)N1CCN(c2ccccc2)CC1,-16,1,0,97*,5,11,10,8,-56
Cc1nc2sccn2c(=O)c1S(=O)(=O)Nc1ccc(N2CCOCC2)c(Cl)c1,35,-39,-3,10,-1,x,x,x,x
CC(C)(C)c1cc(CN2CCN(CCO)CC2)cc(C(C)(C)C)c1O,-4,4,-9,3,-7,4,x,x,x
NC(=O)C1CCCN1 (stereo not drawn),8,14,8,5,6,-13,x,x,x
O=C(COC(=O)CSc1ccc(F)cc1)NCC1CCCCC1,-3,-4,7,95*,-19,9,30,16,-6
S=C(Nc1ccc2nsnc2c1)N1CCCC1,-16,-36,-16,-8,-11,-49,x,x,x
COc1ccc(/C=N/NC(=O)c2nc(-c3ccccc3)n(-c3ccccc3)n2)c(O)c1,91*,-19,19,63*,21,57,62*,34*,56*
COc1ccc(CCn2ccc(O)c(Cc3c(F)cccc3Cl)c2=O)cc1OC,8,-5,-4,0,-2,2,x,x,x
COc1cccc(/C=N\NC(=O)c2ccc(Cn3cc(Br)c([N+](=O)[O-])n3)o2)c1O,89*,-108,15,56*,5,49,50*,13,47*
COc1cc2ccc(=O)oc2c(O[C@@H]2O[C@H](CO)[C@@H](O)[C@H](O)[C@H]2O)c1O,6,13,14,3,11,-6,22,6,-4
O=C(Nc1ccccc1Cc1ccccc1)c1ccccc1NS(=O)(=O)c1ccc(Cl)s1,83,2,2,59*,12,-14,63*,30*,57*
Cc1cc(C)nc(SCC(=O)Nc2ccc(N3CCOCC3)c(Cl)c2)n1,u,-20,8,53,24,15,45*,21,-24
O=C(CCc1ccccc1)c1ccc2c(c1)OCCCO2,-68,-128,-26,-74,-93,-126,x,x,x
CC(=O)Nc1cccc(C(=O)/C=C/c2cccs2)c1,-32,x,5,-13,x,-10,x,x,x
Cc1cc(/C=N/n2cnnc2)c(C)n1-c1ccc(OCc2ccccc2F)cc1,62,-64,-6,60*,-2,-1,68*,27*,27*
O=C1OC(Sc2ccccc2)(c2ccccc2)c2ccccc21 (stereo not drawn),21,x,4,9,x,2,x,x,x
COc1cc(NC(=O)c2nccn2C)cc(C(=O)Nc2cccc(C(F)(F)F)c2)c1,12,-24,-25,-5,44,36,x,x,x
COc1ccccc1OCCNC(=O)C1CC(=O)N(c2cccc(SC)c2)C1 (stereo not drawn),7,-23,-8,95*,-17,-5,28,20,-26
CN(CC(=O)Nc1ccccc1Cl)C(=O)CSc1nnc(-c2ccco2)n1C,-17,16,-2,0,-3,-1,x,x,x
